{
  "source": "PubChem BioAssay (NCATS)",
  "note": "Inconclusive results are not listed. A number with no mark means an inactive call. Calls come from the whole dose curve; as a rule, active = well fitted curve in the direction sought with a large enough effect; inconclusive = small, poorly fitted or top-dose-only effect, or another doubt; inactive = no such curve, though single readings can be large; an effect the other way counts as inactive or inconclusive. Note: top concentration of the series differs between compounds.",
  "data": [
    {"tested_on": "not listed separately", "experiment": "Primary qHTS for inhibitors of La Crosse Virus (LACV) - induced cell death in SH-SY5Y cells (AID 1508616);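 note: 0% = infected DMSO wells and 100% = uninfected DMSO wells; higher means more rescue of cells from virus-induced death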", "details": "SH-SY5Y LACV cytopathicity rescue, ATP luminescence, 6 d; series mostly up to 4.29 µM; activity change: at the top concentration", "outline": "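Protection against LACV-induced cell death is scored in SH-SY5Y cells exposed to compounds and virus (0.01 MOI) for 6 days. Data normalized to virus-infected DMSO wells and virus-free DMSO wells.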", "values": [
      {"smiles": "C[C@]12Cc3nonc3C[C@@H]1CC[C@@H]1[C@@H]2CC[C@@]2(C)[C@H]1CC[C@]2(C)O", "activity change": "32.5%"},
      {"smiles": "CCO[C@H]1O[C@@H]2OC3(C)CC[C@H]4[C@H](C)CC[C@@H]([C@H]1C)[C@@]24OO3", "activity change": "-5.12%"},
      {"smiles": "C=CC[C@]1(O)CC[C@H]2[C@@H]3CCC4=CC(=O)CCC4=C3C=C[C@@]21C", "activity change": "2.74%"},
      {"smiles": "CNC(C)Cc1ccc2c(c1)OCO2", "note": "(stereo unspecified)", "activity change": "35.1% [at 9.63 µM]"},
      {"smiles": "CC[C@H]1C[C@@H]2C[C@H]3c4[nH]c5ccc(OC)cc5c4CCN(C2)[C@@H]13", "activity change": "-11% [at 8.54 µM]"},
      {"smiles": "CCOC(C(=O)OCCN(C)C)(c1ccccc1)c1ccccc1", "activity change": "24.3%"},
      {"smiles": "C[C@]12CC[C@H]3[C@@H](CC=C4C[C@@H](O)CC[C@@]43C)[C@@H]1CC[C@@H]2O", "activity change": "-9.44%"},
      {"smiles": "CN1CCC(N(Cc2ccccc2)c2ccccc2)CC1", "activity change": "-18.9%"},
      {"smiles": "CCN(CC)Cc1nccn1-c1ccc([N+](=O)[O-])cc1C(=O)c1ccccc1Cl", "activity change": "105%"},
      {"smiles": "COP(=S)(OC)Oc1ccc(S(N)(=O)=O)cc1", "activity change": "13.8%"},
      {"smiles": "CC1Sc2c(C(=O)O)c(=O)c3cc(F)c(N4CCNCC4)cc3n21", "note": "(stereo unspecified)", "activity change": "-5.15%"},
      {"smiles": "CC[C@H]1C[C@H]2[C@@H]3CCC4=CC(=O)CC[C@@H]4[C@H]3CC[C@]2(C)[C@H]1O", "activity change": "-2.8%"},
      {"smiles": "COP(=O)(OC)C(O)C(Cl)(Cl)Cl", "note": "(stereo unspecified)", "activity change": "14.5%"},
      {"smiles": "CN(C)CCc1c[nH]c2ccccc12", "activity change": "-8.75% [at 9.63 µM]"},
      {"smiles": "ClCc1cccc(Cl)c1", "activity change": "-2.52%"},
      {"smiles": "CC(Cc1ccccc1)NCCCCl", "note": "(stereo unspecified)", "activity change": "-1.1%"},
      {"smiles": "CCOC(=O)NC(O)C(Cl)(Cl)Cl", "note": "(stereo unspecified)", "activity change": "-0.936%"},
      {"smiles": "CC(C)NCC(O)c1ccc(N)c(C#N)c1", "note": "(stereo unspecified)", "activity change": "18.4%"},
      {"smiles": "Cc1nc2ccccc2c(=O)n1-c1ccccc1Cl", "activity change": "17.8% [at 8.54 µM]"},
      {"smiles": "Cc1ncc2n1-c1ccc(Cl)cc1C(c1ccccc1F)=NC2", "activity change": "138%"},
      {"smiles": "CCN1CCCC1CNC(=O)C(O)(c1ccccc1)c1ccccc1", "note": "(stereo unspecified)", "activity change": "7.7%"},
      {"smiles": "CCOP(=S)(OCC)O/N=C(\\C#N)c1ccccc1", "activity change": "-2.77%"},
      {"smiles": "COc1ccc(CN2CCNCC2)c(OC)c1OC", "activity change": "20.6%"},
      {"smiles": "CC(C)[N+](C)(CCC(C(N)=O)(c1ccccc1)c1ccccc1)C(C)C", "activity change": "-3.58%"},
      {"smiles": "CCCCC1C(=O)NC(=O)N(C2CCCCC2)C1=O", "note": "(stereo unspecified)", "activity change": "-0.176%"},
      {"smiles": "CCCC(C)C1(CC)C(=O)N=C(S)NC1=O", "note": "(stereo unspecified)", "activity change": "2.53%"},
      {"smiles": "Sc1ccccc1Cl", "activity change": "3.56%"},
      {"smiles": "COc1cc(CC#N)cc(OC)c1OC", "activity change": "-5.76%"},
      {"smiles": "CC(Cc1ccc2c(c1)OCO2)NO", "note": "(stereo unspecified)", "activity change": "-6.96% [at 9.63 µM]"},
      {"smiles": "C[C@H]1C(=O)O[C@@H]2CCN3CC=C(COC(=O)[C@](C)(O)[C@]1(C)O)[C@H]23", "activity change": "-0.589%"},
      {"smiles": "Cc1ccc(N=CN(C)C=Nc2ccc(C)cc2C)c(C)c1", "activity change": "0.307%"},
      {"smiles": "C[C@H](CN1CCOCC1)C(C(=O)N1CCCC1)(c1ccccc1)c1ccccc1", "activity change": "4.63% [at 9.63 µM]"},
      {"smiles": "C[N+]1(CCC(C(N)=O)(c2ccccc2)c2ccccc2)CCCCC1", "activity change": "15.5%"},
      {"smiles": "CCOC(=O)c1ncn2c1CN(C)C(=O)c1c(I)cccc1-2", "activity change": "-9.69%"},
      {"smiles": "CCN(CC)CCOC(=O)C(C)(c1ccccc1)c1ccccc1", "activity change": "-3.49%"},
      {"smiles": "O=C(N[C@H]1N=C(c2ccccc2F)c2cccc3c2N(CC3)C1=O)c1cc2ccccc2[nH]1", "activity change": "-5.27%"},
      {"smiles": "CCS(=O)(=O)C(C)(C)S(=O)(=O)CC", "activity change": "-4.75%"},
      {"smiles": "C[C@]12C=CC(=O)C=C1CC[C@@H]1[C@@H]2CC[C@@]2(C)[C@H]1CC[C@]2(C)O", "activity change": "4.08%"}
    ]},
    {"target": "Calcium and integrin-binding protein 1 (Homo sapiens) (UniProt Q99828)", "sequence (Q99828 whole entry, looked up)": "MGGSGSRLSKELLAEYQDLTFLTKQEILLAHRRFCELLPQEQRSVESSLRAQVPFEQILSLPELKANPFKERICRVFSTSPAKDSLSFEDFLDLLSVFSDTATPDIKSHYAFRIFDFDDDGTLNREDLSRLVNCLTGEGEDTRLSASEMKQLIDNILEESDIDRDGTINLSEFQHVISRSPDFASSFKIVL", "experiment": "Primary qHTS for Identification of Calcium Integrin Binding Protein 1 (CIB1) Competitor (AID 1508620);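 note: GST tagged CIB1 binding a fluorescein labelled alphaIIb integrin peptide tracer; % is set by controls: 0 for no effect and ±100 for the full control effect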", "details": "CIB1-GST / FITC-alphaIIb peptide fluorescence polarization; series mostly up to 114 µM; activity change, negative = inhibition: at the top concentration", "outline": "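CIB1-GST (1 uM final) and compound incubated 15 min at room temperature before adding FITC-alphaIIb peptide tracer (100 nM final). Competition for binding read by fluorescence polarization (ex 480, em 540) after another 15 min at room temperature.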", "values": [
      {"smiles": "C[C@]12Cc3nonc3C[C@@H]1CC[C@@H]1[C@@H]2CC[C@@]2(C)[C@H]1CC[C@]2(C)O", "activity change, negative = inhibition": "-12.8%"},
      {"smiles": "CCO[C@H]1O[C@@H]2OC3(C)CC[C@H]4[C@H](C)CC[C@@H]([C@H]1C)[C@@]24OO3", "activity change, negative = inhibition": "0.886%"},
      {"smiles": "C=CC[C@]1(O)CC[C@H]2[C@@H]3CCC4=CC(=O)CCC4=C3C=C[C@@]21C", "activity change, negative = inhibition": "0.486%"},
      {"smiles": "CNC(C)Cc1ccc2c(c1)OCO2", "note": "(stereo unspecified)", "activity change, negative = inhibition": "-0.195% [at 228 µM]"},
      {"smiles": "CC[C@H]1C[C@@H]2C[C@H]3c4[nH]c5ccc(OC)cc5c4CCN(C2)[C@@H]13", "activity change, negative = inhibition": "-9.61% [at 228 µM]"},
      {"smiles": "CCOC(C(=O)OCCN(C)C)(c1ccccc1)c1ccccc1", "activity change, negative = inhibition": "4.99%"},
      {"smiles": "C[C@]12CC[C@H]3[C@@H](CC=C4C[C@@H](O)CC[C@@]43C)[C@@H]1CC[C@@H]2O", "activity change, negative = inhibition": "6.64%"},
      {"smiles": "CN1CCC(N(Cc2ccccc2)c2ccccc2)CC1", "activity change, negative = inhibition": "4.46%"},
      {"smiles": "CCN(CC)Cc1nccn1-c1ccc([N+](=O)[O-])cc1C(=O)c1ccccc1Cl", "activity change, negative = inhibition": "3.08%"},
      {"smiles": "COP(=S)(OC)Oc1ccc(S(N)(=O)=O)cc1", "activity change, negative = inhibition": "0.695%"},
      {"smiles": "CC1Sc2c(C(=O)O)c(=O)c3cc(F)c(N4CCNCC4)cc3n21", "note": "(stereo unspecified)", "activity change, negative = inhibition": "-12.1%"},
      {"smiles": "CC[C@H]1C[C@H]2[C@@H]3CCC4=CC(=O)CC[C@@H]4[C@H]3CC[C@]2(C)[C@H]1O", "activity change, negative = inhibition": "-2.03%"},
      {"smiles": "COP(=O)(OC)C(O)C(Cl)(Cl)Cl", "note": "(stereo unspecified)", "activity change, negative = inhibition": "8.75%"},
      {"smiles": "CN(C)CCc1c[nH]c2ccccc12", "activity change, negative = inhibition": "0.154% [at 384 µM]"},
      {"smiles": "ClCc1cccc(Cl)c1", "activity change, negative = inhibition": "-1.94%"},
      {"smiles": "CC(Cc1ccccc1)NCCCCl", "note": "(stereo unspecified)", "activity change, negative = inhibition": "-1.11%"},
      {"smiles": "CCOC(=O)NC(O)C(Cl)(Cl)Cl", "note": "(stereo unspecified)", "activity change, negative = inhibition": "4.79%"},
      {"smiles": "CC(C)NCC(O)c1ccc(N)c(C#N)c1", "note": "(stereo unspecified)", "activity change, negative = inhibition": "1.21%"},
      {"smiles": "Cc1nc2ccccc2c(=O)n1-c1ccccc1Cl", "activity change, negative = inhibition": "0.118% [at 228 µM]"},
      {"smiles": "Cc1ncc2n1-c1ccc(Cl)cc1C(c1ccccc1F)=NC2", "activity change, negative = inhibition": "1.42%"},
      {"smiles": "CCN1CCCC1CNC(=O)C(O)(c1ccccc1)c1ccccc1", "note": "(stereo unspecified)", "activity change, negative = inhibition": "-3.29%"},
      {"smiles": "CCOP(=S)(OCC)O/N=C(\\C#N)c1ccccc1", "activity change, negative = inhibition": "-1.35%"},
      {"smiles": "COc1ccc(CN2CCNCC2)c(OC)c1OC", "activity change, negative = inhibition": "4.66%"},
      {"smiles": "CC(C)[N+](C)(CCC(C(N)=O)(c1ccccc1)c1ccccc1)C(C)C", "activity change, negative = inhibition": "8.29%"},
      {"smiles": "CCCCC1C(=O)NC(=O)N(C2CCCCC2)C1=O", "note": "(stereo unspecified)", "activity change, negative = inhibition": "-2.11%"},
      {"smiles": "CCCC(C)C1(CC)C(=O)N=C(S)NC1=O", "note": "(stereo unspecified)", "activity change, negative = inhibition": "-4.84%"},
      {"smiles": "Sc1ccccc1Cl", "activity change, negative = inhibition": "-7.19%"},
      {"smiles": "COc1cc(CC#N)cc(OC)c1OC", "activity change, negative = inhibition": "-2.92%"},
      {"smiles": "CC(Cc1ccc2c(c1)OCO2)NO", "note": "(stereo unspecified)", "activity change, negative = inhibition": "2.73% [at 228 µM]"},
      {"smiles": "C[C@H]1C(=O)O[C@@H]2CCN3CC=C(COC(=O)[C@](C)(O)[C@]1(C)O)[C@H]23", "activity change, negative = inhibition": "-0.108%"},
      {"smiles": "Cc1ccc(N=CN(C)C=Nc2ccc(C)cc2C)c(C)c1", "activity change, negative = inhibition": "3.95%"},
      {"smiles": "C[C@H](CN1CCOCC1)C(C(=O)N1CCCC1)(c1ccccc1)c1ccccc1", "activity change, negative = inhibition": "-1.39% [at 228 µM]"},
      {"smiles": "C[N+]1(CCC(C(N)=O)(c2ccccc2)c2ccccc2)CCCCC1", "activity change, negative = inhibition": "1.78%"},
      {"smiles": "CCOC(=O)c1ncn2c1CN(C)C(=O)c1c(I)cccc1-2", "activity change, negative = inhibition": "2.95%"},
      {"smiles": "CCN(CC)CCOC(=O)C(C)(c1ccccc1)c1ccccc1", "activity change, negative = inhibition": "-3.39%"},
      {"smiles": "O=C(N[C@H]1N=C(c2ccccc2F)c2cccc3c2N(CC3)C1=O)c1cc2ccccc2[nH]1", "activity change, negative = inhibition": "-2.14%"},
      {"smiles": "CCS(=O)(=O)C(C)(C)S(=O)(=O)CC", "activity change, negative = inhibition": "-8.61%"},
      {"smiles": "C[C@]12C=CC(=O)C=C1CC[C@@H]1[C@@H]2CC[C@@]2(C)[C@H]1CC[C@]2(C)O", "activity change, negative = inhibition": "-6.27%"}
    ]}
  ]
}
